The values that follow come from PubChem BioAssay (NCI).

Compounds without any hit were thinned out: in the full panel of roughly 79,000, 15% have a hit. Unmarked numbers belong to inactive results. Calls of active or inactive are those of the source. Cut-off read from the data, not from the text of the source: active = growth inhibition above about 70%; inactive = the rest.

Assay [1] is described as follows: NCI Yeast Anticancer Drug Screen. Data for the rad50 strain (AID 155).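 Note: 0% = growth of vehicle-only cultures of the same strain.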 To be noted: S. cerevisiae rad50 strain growth inhibition, hits give high values. A digest of the protocol:
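Yeast carrying a defined DNA repair defect were exposed to test compounds, and growth was compared with vehicle-treated controls to give percent inhibition.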

Assay [2] can be described thus: NCI Yeast Anticancer Drug Screen. Data for the mec2-1 strain (AID 157). To be noted: S. cerevisiae mec2-1 strain, hits give high values. A digest of the protocol:
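Test agents were screened against the mec2-1 yeast strain, with defined DNA repair or cell cycle alteration. Growth was scored as inhibition against vehicle-only controls.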

Assay [3] in a line: NCI Yeast Anticancer Drug Screen. Data for the sgs1 mgt1 strain (AID 161).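 Note: 0% = growth of cultures given vehicle only.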 To be noted: S. cerevisiae sgs1 mgt1 strain, hits give high values. A digest of the protocol: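 Inhibition of yeast growth, normalised to vehicle-treated controls, is reported for a strain bearing genetic alterations in DNA damage repair.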
Assay [4] is described as follows: NCI Yeast Anticancer Drug Screen. Data for the cln2 rad14 strain (AID 165).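 Note: 0% = growth equal to vehicle treated cultures.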 To be noted: S. cerevisiae cln2 rad14 strain, hits give high values. A digest of the protocol: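 Growth of compound-exposed yeast (cln2 rad14 genotype) measured and expressed as inhibition relative to vehicle.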
Assay [5] can be described thus: NCI Yeast Anticancer Drug Screen. Data for the bub3 strain (AID 167). Conditions: S. cerevisiae bub3 mutant strain, hits give high values. A digest of the protocol: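 Compounds were applied to a genetically altered yeast strain carrying a cell-cycle control defect. Growth inhibition was scored against vehicle-treated controls.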
Assay [6] is described as follows: NCI Yeast Anticancer Drug Screen. Data for the mlh1 rad18 strain (AID 175). Conditions: S. cerevisiae mlh1 rad18 strain growth inhibition, hits give high values. A digest of the protocol:
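In this whole-cell yeast screen, a strain with altered DNA damage repair is challenged with compound, and its growth is measured against matched vehicle-treated controls.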

Where [7] appears, read: at 5.0 µM (retest, dose inferred, filed as 0.5).
Where [8] appears, read: at 50.0 µM (retest, dose inferred, filed as 5.0).

Turning to `Nc1ccc(CSc2ccc(Cl)cc2)cc1Cl`, the growth inhibition in assay [1] (setting [7]) is -3%; in assay [1] (setting [8]) it was 99% (active); in assay [1] (at 50.0 µM), 37%; in assay [2] (setting [7]), -5%; in assay [2] (setting [8]), 99% (active); in assay [2] (at 50.0 µM), 3.9%. Also, the growth inhibition in assay [3] (setting [7]) was -6%; in assay [3] (setting [8]) it was 98% (active); in assay [3] (at 50.0 µM), 40.9%; in assay [4] (setting [7]), -16%; in assay [4] (setting [8]), 99% (active); in assay [4] (at 50.0 µM), -24.7%. Further, the growth inhibition in assay [5] (setting [7]) was 32%; in assay [5] (setting [8]), 99% (active); in assay [5] (at 50.0 µM) it was 4.35%; in assay [6] (setting [7]), 1%; in assay [6] (setting [8]), 99% (active); in assay [6] (at 50.0 µM) it was 13.7%.

As to `COc1ccc(C2COc3cc(O)c(O)cc3C2)cc1OC` (configuration not stated), the growth inhibition in assay [1] (setting [7]) was -10%; in assay [1] (setting [8]), 60%; in assay [1] (at 50.0 µM), 61.4%; in assay [2] (setting [7]), 14%; in assay [2] (setting [8]) it was 81% (active); in assay [2] (at 50.0 µM), 72.2% (active). For the same molecule, the growth inhibition in assay [3] (setting [7]) is 7%; in assay [3] (setting [8]) it was 69%; in assay [3] (at 50.0 µM), 43.3%; in assay [4] (setting [7]) it was -6%; in assay [4] (setting [8]), 2%; in assay [4] (at 50.0 µM), 51.5%. In addition, the growth inhibition in assay [5] (setting [7]) is -14%; in assay [5] (setting [8]), 60%; in assay [5] (at 50.0 µM), 29.6%; in assay [6] (setting [7]), 1%; in assay [6] (setting [8]), 90% (active); in assay [6] (at 50.0 µM), 88% (active).

For the molecule `O=c1oc2c(-c3ccccc3)cccc2c(O)c1-c1ccccc1`, the growth inhibition in assay [1] (setting [7]) is -2%; in assay [1] (setting [8]) it was 58%; in assay [1] (at 50.0 µM), 48.6%; in assay [2] (setting [7]), -2%; in assay [2] (setting [8]), 86% (active); in assay [2] (at 50.0 µM), 60.2%. In addition, the growth inhibition in assay [3] (setting [7]) was 3%; in assay [3] (setting [8]) it was 87% (active); in assay [3] (at 50.0 µM) it was 58.9%; in assay [4] (setting [7]), 0%; in assay [4] (setting [8]), 36%; in assay [4] (at 50.0 µM), 33%. Also, the growth inhibition is -4% in assay [5] (setting [7]); 79% (active) in assay [5] (setting [8]); 55% in assay [5] (at 50.0 µM); 0% in assay [6] (setting [7]); 81% (active) in assay [6] (setting [8]); 70.5% (active) in assay [6] (at 50.0 µM).

For `CC(C)(C)OC(=O)N[C@H]1CC2(C=C(Cl)C(=O)C(Cl)=C2)OC1=O`, the growth inhibition was 32% in assay [1] (setting [7]); 70% (active) in assay [1] (setting [8]); 86.5% (active) in assay [1] (at 50.0 µM); 16% in assay [2] (setting [7]); 72% (active) in assay [2] (setting [8]); 80.8% (active) in assay [2] (at 50.0 µM). Further, the growth inhibition in assay [3] (setting [7]) was 23%; in assay [3] (setting [8]) it was 90% (active); in assay [3] (at 50.0 µM) it was 90.8% (active); in assay [4] (setting [7]) it was 13%; in assay [4] (setting [8]), 31%; in assay [4] (at 50.0 µM), 69.2%. Besides, the growth inhibition was 14% in assay [5] (setting [7]); 83% (active) in assay [5] (setting [8]); 70.4% (active) in assay [5] (at 50.0 µM); 43% in assay [6] (setting [7]); 92% (active) in assay [6] (setting [8]); 81% (active) in assay [6] (at 50.0 µM).

For `O=c1nc(-c2ccccc2)cc(-c2ccccc2O)[nH]1`, the growth inhibition in assay [1] (setting [7]) is -11%; in assay [1] (setting [8]), 93% (active); in assay [1] (at 50.0 µM) it was 44.1%; in assay [2] (setting [7]), -1%; in assay [2] (setting [8]) it was 25%; in assay [2] (at 50.0 µM) it was 16.3%. Further, the growth inhibition is -1% in assay [3] (setting [7]); 40% in assay [3] (setting [8]); 30.4% in assay [3] (at 50.0 µM); 19% in assay [4] (setting [7]); 61% in assay [4] (setting [8]); 33.8% in assay [4] (at 50.0 µM). For the same molecule, the growth inhibition in assay [5] (setting [7]) was 0%; in assay [5] (setting [8]), 87% (active); in assay [5] (at 50.0 µM) it was 16.9%; in assay [6] (setting [7]) it was 1%; in assay [6] (setting [8]), 68%; in assay [6] (at 50.0 µM), 33.5%.

Regarding `Cc1nc(N)sc1N=Nc1cc(Cl)c([N+](=O)[O-])cc1Cl`, the growth inhibition in assay [1] (setting [7]) is -4%; in assay [1] (setting [8]) it was 26%; in assay [1] (at 50.0 µM), 38%; in assay [2] (setting [7]), -7%; in assay [2] (setting [8]), 33%; in assay [2] (at 50.0 µM), 39.5%. In addition, the growth inhibition was 4% in assay [3] (setting [7]); 77% (active) in assay [3] (setting [8]); 70.2% (active) in assay [3] (at 50.0 µM); 4% in assay [4] (setting [7]); 2% in assay [4] (setting [8]); 35.1% in assay [4] (at 50.0 µM). The growth inhibition in assay [5] (setting [7]) was 4%; in assay [5] (setting [8]), 7%; in assay [5] (at 50.0 µM), 47.5%; in assay [6] (setting [7]) it was 11%; in assay [6] (setting [8]), 78% (active); in assay [6] (at 50.0 µM), 78.1% (active).

`C[n+]1c2ccc(Cl)cc2nc2cc(-c3ccccc3)ccc21`: the growth inhibition in assay [1] (setting [7]) was 15%; in assay [1] (setting [8]) it was 98% (active); in assay [1] (at 50.0 µM), 98.6% (active); in assay [2] (setting [7]), 23%; in assay [2] (setting [8]), 99% (active); in assay [2] (at 50.0 µM), 99% (active). For the same molecule, the growth inhibition was 32% in assay [3] (setting [7]); 99% (active) in assay [3] (setting [8]); 98.9% (active) in assay [3] (at 50.0 µM); 7% in assay [4] (setting [7]); 98% (active) in assay [4] (setting [8]); 98.2% (active) in assay [4] (at 50.0 µM). In addition, the growth inhibition in assay [5] (setting [7]) was 54%; in assay [5] (setting [8]), 98% (active); in assay [5] (at 50.0 µM), 98.9% (active); in assay [6] (setting [7]) it was 39%; in assay [6] (setting [8]), 98% (active); in assay [6] (at 50.0 µM) it was 98.6% (active).

On to `S=C(N/N=C1/CCCC/C1=N/NC(=S)N1CCOCC1)N1CCOCC1`, for which the growth inhibition in assay [1] (setting [7]) is 38%; in assay [1] (setting [8]) it was 96% (active); in assay [1] (at 50.0 µM), 90.1% (active); in assay [2] (setting [7]) it was 33%; in assay [2] (setting [8]), 99% (active); in assay [2] (at 50.0 µM) it was 93.7% (active). The growth inhibition in assay [3] (setting [7]) is 40%; in assay [3] (setting [8]), 99% (active); in assay [3] (at 50.0 µM) it was 91.4% (active); in assay [4] (setting [7]), 32%; in assay [4] (setting [8]), 98% (active); in assay [4] (at 50.0 µM), 91.2% (active). In addition, the growth inhibition in assay [5] (setting [7]) was 51%; in assay [5] (setting [8]) it was 99% (active); in assay [5] (at 50.0 µM), 91% (active); in assay [6] (setting [7]), 41%; in assay [6] (setting [8]), 97% (active); in assay [6] (at 50.0 µM), 91.2% (active).

As for `CCSSC12CCCN1C(=O)C(C)N(C)C2=O` (configuration not stated), the growth inhibition was 1% in assay [1] (setting [7]); 79% (active) in assay [1] (setting [8]); 77.6% (active) in assay [1] (at 50.0 µM); 9% in assay [2] (setting [7]); 81% (active) in assay [2] (setting [8]); 16.4% in assay [2] (at 50.0 µM). Besides, the growth inhibition in assay [3] (setting [7]) is 7%; in assay [3] (setting [8]), 49%; in assay [3] (at 50.0 µM), 11.6%; in assay [4] (setting [7]), 11%; in assay [4] (setting [8]) it was 58%; in assay [4] (at 50.0 µM) it was -61.4%. Further, the growth inhibition in assay [5] (setting [7]) is 0%; in assay [5] (setting [8]), 53%; in assay [5] (at 50.0 µM) it was 19.8%; in assay [6] (setting [7]), 1%; in assay [6] (setting [8]), 84% (active); in assay [6] (at 50.0 µM) it was 4.5%.
